# Records with an inconclusive call do not appear. A call without a number means that no potency is given here. The source made the active and inactive calls. Unless noted, the call rests on the fitted dose curve; in most records, active means well fitted curve in the direction sought with a large enough effect; inconclusive means small, poorly fitted or top-dose-only effect, or another doubt; inactive means no such curve, though single readings can be large; an effect the other way counts as inactive or inconclusive.
# What was measured:
# [1] = biological target: Calcium and integrin-binding protein 1 (Homo sapiens) (UniProt Q99828); assay: Primary qHTS for Identification of Calcium Integrin Binding Protein 1 (CIB1) Competitor (AID 1508620);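 further: GST tagged CIB1 binding a fluorescein labelled alphaIIb integrin peptide tracer; top concentration of the series differs between compounds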
# Procedure, shortened: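 Fluorescence polarization competition: GST-tagged CIB1 (1 uM final) preincubated with compound 15 min at room temperature, then FITC-labelled alphaIIb peptide (100 nM final) added. After 15 min at room temperature, polarization read at Ex 480/Em 540.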
# [2] = Primary qHTS for inhibitors of nuclear receptor binding SET domain protein 2 (NSD2) in an isogenic RCH-ACV NSD2 p.E1099K mutant (9B) (AID 1645876); further: nearly all actives have a fitted effect of over 70% in size; further: potency means the concentration at half of the fitted maximal effect
# [3] = Confirmatory qHTS for small molecule stabilizers of the endoplasmic reticulum resident proteome: Secreted ER Calcium Modulated Protein (SERCaMP) assay (AID 1508628); further: series mostly up to about 76 µM; nearly all actives have a fitted effect of over 40% in size
# Procedure, shortened: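 GLuc-SERCaMP-expressing SH-SY5Y cells, pretreated 16 h with compound, are challenged with thapsigargin to empty ER calcium stores; after 4 h, coelenterazine is added directly to the medium and luminescence is imaged.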
# [4] = biological target: Cytochrome P450 2C9 (Homo sapiens) (UniProt P11712); assay: Cytochrome P450 family 2 subfamily C member 9 (CYP2C9) small molecule antagonists: luciferase biochemical (cell-free) qHTS assay (AID 1645842; active means well fitted curve in the direction sought with a large enough effect in the repeat runs; an effect the other way counts as inactive or inconclusive; further: nearly all actives have a fitted effect of over 55% in size; further: potency means the concentration at half of the fitted maximal effect)
# Procedure, shortened: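 P450-Glo CYP2C9 system: proluciferin substrate with enzyme in mix containing 0.4% BSA, 10 min at room temperature, then NADPH regeneration solution added and incubated 1 h at 37C. Detection reagent stopped reaction; luminescence read after 20 min as RLU.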
# [5] = biological target: Cytochrome P450 2D6 (Homo sapiens) (UniProt P10635); assay: Cytochrome P450 family 2 subfamily D member 6 (CYP2D6) small molecule antagonists: luciferase biochemical (cell-free) qHTS assay (AID 1645840; active means well fitted curve in the direction sought with a large enough effect in the repeat runs; an effect the other way counts as inactive or inconclusive; further: nearly all actives have a fitted effect of over 55% in size; further: potency means the concentration at half of the fitted maximal effect)
# Procedure, shortened: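 P450-Glo CYP2D6 system: proluciferin substrate converted by enzyme to luciferin, read by luminescence proportional to activity. Enzyme-substrate mix with compound 10 min at room temperature, then NADPH regeneration 1 h before detection reagent.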
# [6] = biological target: N-terminal Xaa-Pro-Lys N-methyltransferase 1 (Homo sapiens) (UniProt Q9BV86); assay: Confirmatory qHTS for Inhibitors of N-terminal methyltransferase 1 (NTMT1): MTaseGlo Assay (AID 1645874); further: nearly all actives have a fitted effect of over 65% in size; further: potency means the concentration at half of the fitted maximal effect
# Procedure, shortened: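 Enzyme mix (125 nM NTMT1, 100 uM SAM) + compound, 15 min RT; + 1 uM SPKRIA, 30 min RT, dark; MTase-Glo reagent 30 min, detection solution 30 min; luminescence. % inhibition vs no-enzyme/DMSO controls, 4-parameter Hill fit.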
# [7] = Primary qHTS for small molecule stabilizers of the endoplasmic reticulum resident proteome: Secreted ER Calcium Modulated Protein (SERCaMP) assay (AID 1508630)
# Procedure, shortened: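 The SH-SY5Y reporter protocol was run at 3 concentrations up to 38.3 uM (primary) or 11 concentrations (follow-up): 16 h compound, 100 nM thapsigargin for 4 h, then extracellular luciferase luminescence.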
# Chain of Calcium and integrin-binding protein 1 (Homo sapiens) (Q99828 whole entry, looked up): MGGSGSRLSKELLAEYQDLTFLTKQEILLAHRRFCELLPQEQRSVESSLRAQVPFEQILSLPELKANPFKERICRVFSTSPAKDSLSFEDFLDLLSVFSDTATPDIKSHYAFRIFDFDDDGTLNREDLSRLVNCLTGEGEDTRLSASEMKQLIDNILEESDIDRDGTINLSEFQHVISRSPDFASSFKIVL
# Chain of Cytochrome P450 2C9 (Homo sapiens) (P11712 whole entry, looked up): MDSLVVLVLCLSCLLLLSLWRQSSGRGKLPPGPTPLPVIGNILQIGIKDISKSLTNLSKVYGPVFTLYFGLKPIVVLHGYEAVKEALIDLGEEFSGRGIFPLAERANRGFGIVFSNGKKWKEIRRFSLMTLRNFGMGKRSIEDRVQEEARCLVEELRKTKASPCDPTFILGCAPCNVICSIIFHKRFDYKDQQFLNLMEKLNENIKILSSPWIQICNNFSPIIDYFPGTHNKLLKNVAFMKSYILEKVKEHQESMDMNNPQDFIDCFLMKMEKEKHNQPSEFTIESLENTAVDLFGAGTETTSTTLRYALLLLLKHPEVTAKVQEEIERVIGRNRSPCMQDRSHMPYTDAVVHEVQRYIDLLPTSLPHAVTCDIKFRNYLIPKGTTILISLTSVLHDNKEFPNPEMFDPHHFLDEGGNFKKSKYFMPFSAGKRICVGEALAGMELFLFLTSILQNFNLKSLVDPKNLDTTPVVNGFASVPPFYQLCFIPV
# Chain of Cytochrome P450 2D6 (Homo sapiens) (P10635 whole entry, looked up): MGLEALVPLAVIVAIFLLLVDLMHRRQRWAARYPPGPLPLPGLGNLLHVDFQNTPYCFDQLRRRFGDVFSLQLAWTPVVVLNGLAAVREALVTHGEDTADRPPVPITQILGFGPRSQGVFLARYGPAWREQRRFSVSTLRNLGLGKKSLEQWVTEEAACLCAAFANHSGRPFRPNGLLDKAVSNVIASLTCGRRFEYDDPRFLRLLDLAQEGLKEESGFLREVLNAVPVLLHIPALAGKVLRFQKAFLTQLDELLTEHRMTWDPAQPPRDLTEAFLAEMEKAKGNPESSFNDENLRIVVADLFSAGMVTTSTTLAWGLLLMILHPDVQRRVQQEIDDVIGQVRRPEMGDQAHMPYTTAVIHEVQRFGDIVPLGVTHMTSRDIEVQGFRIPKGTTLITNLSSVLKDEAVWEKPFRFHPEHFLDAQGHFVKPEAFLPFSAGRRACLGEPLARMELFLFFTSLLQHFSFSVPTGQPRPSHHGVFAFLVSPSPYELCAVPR
# Chain of N-terminal Xaa-Pro-Lys N-methyltransferase 1 (Homo sapiens) (Q9BV86 whole entry, looked up): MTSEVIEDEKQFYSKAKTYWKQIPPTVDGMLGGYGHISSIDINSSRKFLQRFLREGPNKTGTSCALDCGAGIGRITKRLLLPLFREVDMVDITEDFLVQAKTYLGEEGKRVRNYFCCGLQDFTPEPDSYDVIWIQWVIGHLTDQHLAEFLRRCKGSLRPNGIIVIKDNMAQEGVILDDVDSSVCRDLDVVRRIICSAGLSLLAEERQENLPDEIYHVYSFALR
compound,measurement,setting,value
CC[C@@H](O)C[C@@H]1C(C)=C[C@@H]2CCCC[C@@H]2[C@@]1(C)C(=O)O,Potency,[1],inactive
same,Potency,[2],inactive
Cc1ccc(N)cc1O,outcome,[3],inactive
same,Potency,[4],20 µM (active)
COc1c2cc(c(O)c1OC)-c1cc(ccc1O)CCC(O)CCCC2 (configuration not stated),Potency,[1],inactive
same,Potency,[2],inactive
Cc1cc(OCc2nc(-c3ccccc3Cl)cs2)ccc1OCC(=O)O,Potency,[5],inactive
same,Potency,[2],inactive
CC(C)CC(=O)O[C@@H]1OC=C(CO[C@@H]2O[C@H](CO)[C@@H](O)[C@H](O)[C@H]2O)[C@H]2[C@@H]3O[C@H]3[C@@](O)(CO)[C@@H]12,Potency,[1],inactive
same,Potency,[2],inactive
COc1cc2c(cc1OC)-c1[nH]nc(Nc3cccc(F)c3)c1C2,Potency,[5],21.3 µM (active)
same,Potency,[4],8.49 µM (active)
same,Potency,[2],0.0916 µM (active)
C/C=C1\[C@H](OC2OC(COC3OC(CO)C(O)C(O)C3O)C(O)C(O)C2O)OC=C(C(=O)OC)[C@H]1CC(=O)OCCc1ccc(O)cc1 (some centres not stated),Potency,[1],inactive
same,Potency,[2],inactive
CC(C)=CC/C=C(\C)[C@H]1CC[C@]2(C)[C@@H]1[C@H](O)C[C@@H]1[C@@]3(C)CC[C@H](O)C(C)(C)[C@@H]3[C@@H](O[C@@H]3O[C@H](CO)[C@@H](O)[C@H](O)[C@H]3O)C[C@]12C,Potency,[1],inactive
same,Potency,[2],inactive
CC(=O)C1=CCC2C3CCC4CC(O[C@@H]5O[C@H](CO)[C@@H](O[C@@H]6O[C@@H](C)[C@H](O)[C@@H](O)[C@H]6O)[C@H](O)[C@H]5O[C@@H]5O[C@H](CO)[C@@H](O)[C@H](O)[C@H]5O)CCC4(C)C3CCC12C (some centres not stated),Potency,[1],inactive
same,Potency,[2],inactive
NCc1ccc(Nc2ncc(F)c(Nc3ccccc3)n2)cc1,Potency,[5],15.1 µM (active)
same,Potency,[4],6.74 µM (active)
same,Potency,[2],3.25 µM (active)
COc1cc2ncnc(Nc3ccc(F)c(Cl)c3)c2cc1NC(=O)/C=C/CN1CCCCC1,Potency,[5],0.0477 µM (active)
same,Potency,[4],inactive
same,Potency,[6],35.5 µM (active)
same,Potency,[2],4.17 µM (active)
CNC(=O)c1ccccc1Nc1cc(Nc2ccc(N3CCOCC3)cc2OC)ncc1C(F)(F)F,Potency,[4],4.25 µM (active)
same,Potency,[6],inactive
same,Potency,[2],2.9 µM (active)
CN(C)CCn1cc(S(=O)(=O)c2cccc(F)c2)c2cccnc21,Potency,[5],21.3 µM (active)
same,Potency,[4],inactive
CC[C@H]1OC(=O)[C@H](C)[C@@H](O[C@H]2C[C@@](C)(OC)[C@@H](O)[C@H](C)O2)[C@H](C)[C@@H](O[C@@H]2O[C@H](C)C[C@H](N(C)C)[C@H]2O)[C@](C)(O)C[C@@H](C)C(=O)[C@H](C)[C@H]2OC(=O)O[C@@]21C,Potency,[1],inactive
same,Potency,[2],inactive
CC1CC[C@]2(C(=O)O)CC[C@]3(C(=O)O)C(=CCC4[C@@]5(C)CC[C@H](O[C@@H]6O[C@H](CO)[C@@H](O)[C@H](O)[C@H]6O)C(C)(C)C5CC[C@]43C)C2C1C (some centres not stated),Potency,[1],inactive
same,Potency,[2],inactive
CC(C)=CCCC1(C)C=Cc2c(c(C)cc3c2[nH]c2ccccc23)O1 (configuration not stated),outcome,[7],inactive
C=C1CC2C(C)(CCC(=O)O)C(C(C)(C)O)CCC2(C)C2C(=O)OC(C)(C(=O)OC)C(=O)C12C (configuration not stated),Potency,[1],inactive
same,Potency,[2],inactive
CC1(C)CC[C@]2(C(=O)O)CC[C@]3(C)C(=CCC4[C@@]5(C)CC[C@H](O[C@@H]6O[C@H](CO)[C@@H](O)[C@H](O)[C@H]6O[C@@H]6O[C@H](CO)[C@@H](O)[C@H](O)[C@H]6O)[C@@](C)(CO)C5CC[C@]43C)[C@@H]2C1 (some centres not stated),Potency,[1],inactive
same,Potency,[2],inactive
C=C(C)C1CC[C@]2(C(=O)O)CC[C@]3(C(=O)O)[C@H](CCC4[C@@]5(C)CC[C@H](O)C(C)(C)C5CC[C@]43C)C12 (some centres not stated),Potency,[1],inactive
same,Potency,[2],inactive
COc1cc(Nc2nc3ccccc3nc2NS(=O)(=O)c2ccc(NC(=O)c3ccc(OC)c(C)c3)cc2)cc(OC)c1,Potency,[5],inactive
same,Potency,[4],3.79 µM (active)
Cc1cc(C(N)=O)ccc1-n1c(CCC(=O)O)ccc1-c1ccc(-n2ccnc2)cc1,Potency,[5],0.952 µM (active)
same,Potency,[4],3.38 µM (active)
same,Potency,[2],inactive
CC(C)CCC1(O)C(=O)C(C)(C)C(O[C@@H]2O[C@H](CO)[C@@H](O)[C@H](O)[C@H]2O)C(C)(C)C1O (some centres not stated),Potency,[1],inactive
same,Potency,[2],inactive
CC1(C)CC[C@]2(C(=O)O)CC[C@]3(C)C(=CCC4[C@@]5(C)CC[C@H](O[C@@H]6O[C@H](C(=O)O)[C@@H](O[C@@H]7OC[C@@H](O)[C@H](O)[C@H]7O)[C@H](O)[C@H]6O)C(C)(C)C5CC[C@]43C)C2C1O (some centres not stated),Potency,[1],inactive
same,Potency,[2],inactive
COc1cc(N2CCC(N3CCN(C)CC3)CC2)ccc1Nc1ncc(Cl)c(-c2c[nH]c3ccccc23)n1,Potency,[6],55.5 µM (active)
